Measured values reported in PubChem BioAssay AID434994 (NMMLSC, 2010).
The other results are listed elsewhere or left out. Unmarked numbers belong to inactive results.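 How the source made its calls: active means superoxide signal below 65% of the plate average of sample wells; inactive means the rest.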

Test: superoxide lowering in aged yeast cells, confirmation, cherry picked compounds (AID 434994);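 further: cells aged with compound for 7 days at 30 degrees C before staining; 100% equals mean DHE fluorescence of all compound wells on the plate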
Conditions: S. cerevisiae aging, superoxide DHE fluorescence; at 10 µM; hits give low values

## C[C@]12CCC3C(CC[C@H]4C[C@@H](O)CC[C@]34C)C1C[C@@H](O)[C@H]2O (some centres not stated)
  superoxide response (% of plate): 90.6%

## CN1CCN(C(=S)SCC(=O)Nc2ccc(Cl)cc2C(=O)c2ccccc2)CC1
  superoxide response (% of plate): 111%
